# Experiments:
# Test in all cases: DAPPL (digital affinity profiling via proximity ligation, sequencing); 10 mM Tris-HCl pH 7.5, 50 mM NaCl, 1 mM DTT, 4% glycerol, room temperature, 30 min; GST-TFs on glutathione beads, 16-mer random dsDNA library, 0.1% formaldehyde crosslink after washing; high values mean tight binding
# FEV = biological target: T1, FEV (Homo sapiens, UniProt Q99581 1-238); conditions: protein: recombinant; tags: N-terminal GST; dsDNA, one strand shown
# T1 sequence: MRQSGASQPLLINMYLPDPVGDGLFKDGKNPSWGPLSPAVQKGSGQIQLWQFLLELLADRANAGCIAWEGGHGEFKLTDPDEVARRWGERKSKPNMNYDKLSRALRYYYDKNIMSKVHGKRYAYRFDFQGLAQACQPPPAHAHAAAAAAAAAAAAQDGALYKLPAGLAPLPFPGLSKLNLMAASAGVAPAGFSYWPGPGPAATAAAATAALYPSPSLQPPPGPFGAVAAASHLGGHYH
# Summary of the method: (§1)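 Binding signal is defined as a hexamer's read frequency for one factor over its frequency for the tag-only sample. To obtain reads, GST-fused human transcription factors were expressed in yeast, captured on glutathione beads, barcoded with DNA and pooled with that sample. Pools met 200 nmole of a 16-mer random double-stranded DNA library in Tris/NaCl/DTT/glycerol buffer for 30 min at room temperature before washing, 0.1% formaldehyde crosslinking, proximity ligation (BsaI/T4 ligase, 1 h, 37 °C), PCR and Illumina NextSeq500 sequencing.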
# ETV5 = ETV5 (Homo sapiens, UniProt P41161 1-510); conditions: protein: recombinant; tags: N-terminal GST; dsDNA, one strand shown
# Sequence of ETV5 (P41161 whole entry): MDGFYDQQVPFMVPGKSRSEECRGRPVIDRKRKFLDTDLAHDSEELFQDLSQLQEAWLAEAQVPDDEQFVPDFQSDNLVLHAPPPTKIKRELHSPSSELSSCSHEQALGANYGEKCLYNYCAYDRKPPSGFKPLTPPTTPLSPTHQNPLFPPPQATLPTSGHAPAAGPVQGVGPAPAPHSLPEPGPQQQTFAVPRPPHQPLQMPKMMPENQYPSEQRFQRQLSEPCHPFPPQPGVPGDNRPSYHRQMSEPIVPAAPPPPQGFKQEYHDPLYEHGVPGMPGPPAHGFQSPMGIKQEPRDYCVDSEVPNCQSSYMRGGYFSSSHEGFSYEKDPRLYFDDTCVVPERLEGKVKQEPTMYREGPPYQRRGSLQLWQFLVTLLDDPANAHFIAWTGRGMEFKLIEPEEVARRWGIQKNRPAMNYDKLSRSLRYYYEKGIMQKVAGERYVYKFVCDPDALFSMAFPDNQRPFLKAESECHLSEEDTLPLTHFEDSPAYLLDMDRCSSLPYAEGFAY
# Summary of the method: as §1
# HSF1 = HSF1 (Homo sapiens, UniProt Q00613 1-529); conditions: protein: recombinant; tags: N-terminal GST; chain copies: 3; dsDNA, one strand shown
# Sequence of HSF1 (Q00613 whole entry): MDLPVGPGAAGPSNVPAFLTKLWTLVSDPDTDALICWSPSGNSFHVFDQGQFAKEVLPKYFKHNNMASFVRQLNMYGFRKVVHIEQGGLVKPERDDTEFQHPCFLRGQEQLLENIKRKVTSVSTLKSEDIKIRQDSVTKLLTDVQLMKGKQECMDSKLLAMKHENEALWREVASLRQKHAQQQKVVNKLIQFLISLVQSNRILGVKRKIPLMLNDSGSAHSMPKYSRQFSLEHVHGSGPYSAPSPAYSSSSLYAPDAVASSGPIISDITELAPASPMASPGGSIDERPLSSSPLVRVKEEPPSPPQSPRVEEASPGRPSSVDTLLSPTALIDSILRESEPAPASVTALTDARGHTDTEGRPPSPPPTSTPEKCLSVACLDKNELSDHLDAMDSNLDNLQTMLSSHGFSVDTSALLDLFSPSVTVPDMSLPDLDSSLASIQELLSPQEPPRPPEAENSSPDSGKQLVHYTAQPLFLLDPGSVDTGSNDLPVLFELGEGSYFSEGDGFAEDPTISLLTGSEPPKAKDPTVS
# Summary of the method: as §1
# SPIC = biological target: T2, SPIC (Homo sapiens, UniProt Q8N5J4 1-248); conditions: protein: recombinant; tags: N-terminal GST; dsDNA, one strand shown
# T2 sequence: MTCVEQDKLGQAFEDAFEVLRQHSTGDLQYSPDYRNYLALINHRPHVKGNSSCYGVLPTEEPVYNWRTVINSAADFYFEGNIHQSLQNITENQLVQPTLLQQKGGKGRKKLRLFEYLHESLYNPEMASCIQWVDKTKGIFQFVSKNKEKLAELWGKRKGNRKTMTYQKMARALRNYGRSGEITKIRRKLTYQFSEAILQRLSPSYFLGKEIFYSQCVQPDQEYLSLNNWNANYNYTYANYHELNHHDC
# Summary of the method: as §1
# ELF4 = ELF4 (Homo sapiens, UniProt Q99607 1-663); conditions: protein: recombinant; tags: N-terminal GST; dsDNA, one strand shown
# Sequence of ELF4 (Q99607 whole entry): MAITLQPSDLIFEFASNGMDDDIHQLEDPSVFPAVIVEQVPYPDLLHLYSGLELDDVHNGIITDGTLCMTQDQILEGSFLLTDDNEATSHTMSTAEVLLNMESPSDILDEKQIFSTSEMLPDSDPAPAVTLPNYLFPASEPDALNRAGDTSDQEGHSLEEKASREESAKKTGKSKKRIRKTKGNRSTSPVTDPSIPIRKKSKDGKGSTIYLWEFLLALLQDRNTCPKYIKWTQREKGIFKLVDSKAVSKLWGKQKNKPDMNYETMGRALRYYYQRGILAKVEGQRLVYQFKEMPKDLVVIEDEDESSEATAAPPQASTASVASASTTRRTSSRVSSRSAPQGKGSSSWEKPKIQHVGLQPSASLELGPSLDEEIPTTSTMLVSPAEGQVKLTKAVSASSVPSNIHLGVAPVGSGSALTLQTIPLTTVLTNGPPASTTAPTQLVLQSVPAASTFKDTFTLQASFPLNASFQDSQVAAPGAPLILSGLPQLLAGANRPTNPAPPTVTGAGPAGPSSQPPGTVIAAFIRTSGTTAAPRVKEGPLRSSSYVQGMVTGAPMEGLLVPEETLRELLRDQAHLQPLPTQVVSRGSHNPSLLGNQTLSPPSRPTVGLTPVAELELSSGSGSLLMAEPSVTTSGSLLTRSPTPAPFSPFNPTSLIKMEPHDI
# Summary of the method: as §1
# ELK4 = biological target: T3, ELK4 (Homo sapiens, UniProt P28324-2 1-405); conditions: protein: recombinant; tags: N-terminal GST; dsDNA, one strand shown
# T3 sequence: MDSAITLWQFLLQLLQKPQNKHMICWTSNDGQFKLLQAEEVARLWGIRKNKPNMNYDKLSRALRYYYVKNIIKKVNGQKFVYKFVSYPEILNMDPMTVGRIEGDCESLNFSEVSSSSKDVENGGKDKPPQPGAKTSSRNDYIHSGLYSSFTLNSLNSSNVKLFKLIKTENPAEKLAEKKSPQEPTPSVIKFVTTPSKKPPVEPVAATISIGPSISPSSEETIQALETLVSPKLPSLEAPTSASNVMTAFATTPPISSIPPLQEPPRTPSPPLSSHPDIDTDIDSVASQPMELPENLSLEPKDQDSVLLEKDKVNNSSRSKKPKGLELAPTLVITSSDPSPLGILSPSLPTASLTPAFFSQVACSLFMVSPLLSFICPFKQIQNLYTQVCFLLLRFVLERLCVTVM
# Summary of the method: as §1
# ETV2 = biological target: T4, ETV2 (Homo sapiens, UniProt O00321 1-342); conditions: protein: recombinant; tags: N-terminal GST; dsDNA, one strand shown
# T4 sequence: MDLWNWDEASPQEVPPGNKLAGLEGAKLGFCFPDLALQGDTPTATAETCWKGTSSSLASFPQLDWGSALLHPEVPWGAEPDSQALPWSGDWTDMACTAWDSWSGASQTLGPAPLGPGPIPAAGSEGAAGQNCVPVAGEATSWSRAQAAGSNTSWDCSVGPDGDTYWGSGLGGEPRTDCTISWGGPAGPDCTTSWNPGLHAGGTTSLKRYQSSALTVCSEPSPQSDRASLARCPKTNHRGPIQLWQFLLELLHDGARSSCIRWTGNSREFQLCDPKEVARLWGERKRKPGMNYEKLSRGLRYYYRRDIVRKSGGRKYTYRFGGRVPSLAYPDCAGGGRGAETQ
# Summary of the method: as §1
# ELF3 = biological target: T5, ELF3 (Homo sapiens, UniProt P78545 1-371); conditions: protein: recombinant; tags: N-terminal GST; dsDNA, one strand shown
# T5 sequence: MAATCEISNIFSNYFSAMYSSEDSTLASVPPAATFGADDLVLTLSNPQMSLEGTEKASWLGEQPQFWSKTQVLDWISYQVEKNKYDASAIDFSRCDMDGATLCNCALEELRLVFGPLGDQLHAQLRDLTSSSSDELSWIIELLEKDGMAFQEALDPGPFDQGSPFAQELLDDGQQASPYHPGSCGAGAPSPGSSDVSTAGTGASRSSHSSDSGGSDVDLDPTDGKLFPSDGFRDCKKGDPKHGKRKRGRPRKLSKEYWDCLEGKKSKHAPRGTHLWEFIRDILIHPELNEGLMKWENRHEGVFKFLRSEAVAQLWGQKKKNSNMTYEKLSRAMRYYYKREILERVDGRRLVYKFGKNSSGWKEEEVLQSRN
# Summary of the method: as §1
# CRX = CRX (Homo sapiens, UniProt O43186 1-299); conditions: protein: recombinant; tags: N-terminal GST; dsDNA, one strand shown
# Sequence of CRX (O43186 whole entry): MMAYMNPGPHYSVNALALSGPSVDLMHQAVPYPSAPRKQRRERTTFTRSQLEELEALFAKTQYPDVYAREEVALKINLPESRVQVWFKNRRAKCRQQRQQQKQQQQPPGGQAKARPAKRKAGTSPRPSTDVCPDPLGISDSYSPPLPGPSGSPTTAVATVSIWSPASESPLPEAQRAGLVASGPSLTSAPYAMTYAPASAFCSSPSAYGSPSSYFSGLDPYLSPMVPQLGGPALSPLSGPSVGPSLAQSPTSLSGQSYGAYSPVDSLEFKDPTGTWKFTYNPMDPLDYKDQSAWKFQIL
# Summary of the method: as §1
# ETV1 = ETV1 (Homo sapiens, UniProt P50549 1-477); conditions: protein: recombinant; tags: N-terminal GST; dsDNA, one strand shown
# Sequence of ETV1 (P50549 whole entry): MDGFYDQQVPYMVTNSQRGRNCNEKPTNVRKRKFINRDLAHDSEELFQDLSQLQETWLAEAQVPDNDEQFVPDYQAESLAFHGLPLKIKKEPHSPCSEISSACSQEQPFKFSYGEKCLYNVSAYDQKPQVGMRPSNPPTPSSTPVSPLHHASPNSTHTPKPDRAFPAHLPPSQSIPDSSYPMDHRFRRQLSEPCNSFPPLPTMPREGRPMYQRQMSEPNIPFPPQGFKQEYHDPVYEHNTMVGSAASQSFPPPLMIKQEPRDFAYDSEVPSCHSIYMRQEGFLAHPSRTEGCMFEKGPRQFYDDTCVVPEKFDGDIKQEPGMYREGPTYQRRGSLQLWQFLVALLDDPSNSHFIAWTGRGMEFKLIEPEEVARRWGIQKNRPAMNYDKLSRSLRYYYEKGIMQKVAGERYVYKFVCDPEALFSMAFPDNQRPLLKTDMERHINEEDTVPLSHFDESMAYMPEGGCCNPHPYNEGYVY
# Summary of the method: as §1
# ERF = biological target: T6, ERF (Homo sapiens, UniProt P50548 1-548); conditions: protein: recombinant; tags: N-terminal GST; dsDNA, one strand shown
# T6 sequence: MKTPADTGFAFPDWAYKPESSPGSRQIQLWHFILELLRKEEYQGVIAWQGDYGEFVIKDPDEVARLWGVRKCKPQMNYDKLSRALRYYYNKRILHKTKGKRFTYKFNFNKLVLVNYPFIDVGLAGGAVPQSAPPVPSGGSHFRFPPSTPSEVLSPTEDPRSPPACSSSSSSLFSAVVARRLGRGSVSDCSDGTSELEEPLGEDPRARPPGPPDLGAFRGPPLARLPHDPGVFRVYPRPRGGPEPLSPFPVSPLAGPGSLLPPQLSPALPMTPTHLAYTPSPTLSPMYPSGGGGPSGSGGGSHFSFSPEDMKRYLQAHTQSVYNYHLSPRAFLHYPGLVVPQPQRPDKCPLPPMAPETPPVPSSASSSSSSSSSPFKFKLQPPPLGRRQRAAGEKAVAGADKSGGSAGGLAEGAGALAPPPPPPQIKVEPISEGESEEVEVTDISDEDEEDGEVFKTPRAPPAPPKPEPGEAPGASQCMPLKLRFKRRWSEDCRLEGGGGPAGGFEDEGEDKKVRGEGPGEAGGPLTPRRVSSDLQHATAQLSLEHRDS
# Summary of the method: as §1
# ETV3L = biological target: T7, ETV3L (Homo sapiens, UniProt Q6ZN32 1-361); conditions: protein: recombinant; tags: N-terminal GST; dsDNA, one strand shown
# T7 sequence: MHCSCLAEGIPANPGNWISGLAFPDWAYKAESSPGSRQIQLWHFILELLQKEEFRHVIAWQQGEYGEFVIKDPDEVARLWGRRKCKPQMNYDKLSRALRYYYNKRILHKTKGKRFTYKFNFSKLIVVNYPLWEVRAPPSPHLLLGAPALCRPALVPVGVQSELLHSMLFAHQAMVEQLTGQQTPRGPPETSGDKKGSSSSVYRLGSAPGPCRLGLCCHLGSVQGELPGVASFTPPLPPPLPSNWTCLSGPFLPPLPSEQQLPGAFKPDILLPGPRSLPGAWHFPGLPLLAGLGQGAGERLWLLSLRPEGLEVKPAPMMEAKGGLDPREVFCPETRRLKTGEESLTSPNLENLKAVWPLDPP
# Summary of the method: as §1
# ETS2 = biological target: T8, ETS2 (Homo sapiens, UniProt P15036 1-469); conditions: protein: recombinant; tags: N-terminal GST; dsDNA, one strand shown
# T8 sequence: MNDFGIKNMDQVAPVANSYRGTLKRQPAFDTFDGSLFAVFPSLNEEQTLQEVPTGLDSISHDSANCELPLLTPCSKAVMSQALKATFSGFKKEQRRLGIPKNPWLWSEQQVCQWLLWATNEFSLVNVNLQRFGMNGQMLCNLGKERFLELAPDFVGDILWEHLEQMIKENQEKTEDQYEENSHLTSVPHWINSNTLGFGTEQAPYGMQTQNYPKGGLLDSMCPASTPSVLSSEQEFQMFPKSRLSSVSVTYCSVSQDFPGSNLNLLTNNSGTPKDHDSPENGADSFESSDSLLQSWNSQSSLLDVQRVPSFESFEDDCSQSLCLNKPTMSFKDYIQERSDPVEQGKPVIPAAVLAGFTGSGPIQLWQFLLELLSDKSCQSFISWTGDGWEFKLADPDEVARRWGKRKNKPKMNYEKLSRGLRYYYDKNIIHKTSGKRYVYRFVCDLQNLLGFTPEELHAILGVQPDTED
# Summary of the method: as §1
# SPDEF = biological target: T9, SPDEF (Homo sapiens, UniProt O95238 1-335); conditions: protein: recombinant; tags: N-terminal GST; dsDNA, one strand shown
# T9 sequence: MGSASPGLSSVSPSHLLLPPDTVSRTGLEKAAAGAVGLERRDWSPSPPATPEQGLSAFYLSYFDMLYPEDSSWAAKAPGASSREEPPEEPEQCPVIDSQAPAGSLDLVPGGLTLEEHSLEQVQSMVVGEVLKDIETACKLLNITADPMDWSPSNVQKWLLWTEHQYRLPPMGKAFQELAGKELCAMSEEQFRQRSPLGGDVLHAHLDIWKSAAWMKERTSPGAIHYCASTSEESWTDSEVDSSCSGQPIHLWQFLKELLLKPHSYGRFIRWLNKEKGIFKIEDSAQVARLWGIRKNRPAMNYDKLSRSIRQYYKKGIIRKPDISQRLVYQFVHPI
# Summary of the method: as §1
# ETV7 = biological target: T10, ETV7 (Homo sapiens, UniProt Q9Y603 1-341); conditions: protein: recombinant; tags: N-terminal GST; dsDNA, one strand shown
# T10 sequence: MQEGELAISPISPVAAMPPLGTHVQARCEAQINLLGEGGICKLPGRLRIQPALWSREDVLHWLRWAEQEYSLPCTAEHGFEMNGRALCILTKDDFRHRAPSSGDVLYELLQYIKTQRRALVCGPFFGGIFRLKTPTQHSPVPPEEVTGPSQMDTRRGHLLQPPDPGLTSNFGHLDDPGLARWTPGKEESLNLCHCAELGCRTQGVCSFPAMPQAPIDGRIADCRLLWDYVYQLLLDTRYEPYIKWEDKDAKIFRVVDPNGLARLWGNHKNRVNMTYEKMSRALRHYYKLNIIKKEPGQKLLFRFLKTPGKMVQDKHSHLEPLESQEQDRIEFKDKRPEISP
# Summary of the method: as §1
# ELF5 = biological target: T11, ELF5 (Homo sapiens, UniProt Q9UKW6-2 1-255); conditions: protein: recombinant; tags: N-terminal GST; dsDNA, one strand shown
# T11 sequence: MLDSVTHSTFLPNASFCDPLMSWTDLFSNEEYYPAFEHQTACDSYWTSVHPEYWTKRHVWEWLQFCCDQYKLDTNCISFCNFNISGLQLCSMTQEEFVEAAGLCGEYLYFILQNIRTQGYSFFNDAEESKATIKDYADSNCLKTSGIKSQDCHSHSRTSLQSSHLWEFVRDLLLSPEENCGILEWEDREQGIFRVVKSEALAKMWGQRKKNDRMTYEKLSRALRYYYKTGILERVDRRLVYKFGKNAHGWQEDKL
# Summary of the method: as §1
# ETV3 = biological target: T12, ETV3 (Homo sapiens, UniProt P41162-2 1-143); conditions: protein: recombinant; tags: N-terminal GST; dsDNA, one strand shown
# T12 sequence: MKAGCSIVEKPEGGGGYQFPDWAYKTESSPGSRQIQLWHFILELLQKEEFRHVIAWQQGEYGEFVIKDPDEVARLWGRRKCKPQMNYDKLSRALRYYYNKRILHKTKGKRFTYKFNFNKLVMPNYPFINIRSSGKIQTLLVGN
# Summary of the method: as §1
# ETV6 = ETV6 (Homo sapiens, UniProt P41212 1-452); conditions: protein: recombinant; tags: N-terminal GST; dsDNA, one strand shown
# Sequence of ETV6 (P41212 whole entry): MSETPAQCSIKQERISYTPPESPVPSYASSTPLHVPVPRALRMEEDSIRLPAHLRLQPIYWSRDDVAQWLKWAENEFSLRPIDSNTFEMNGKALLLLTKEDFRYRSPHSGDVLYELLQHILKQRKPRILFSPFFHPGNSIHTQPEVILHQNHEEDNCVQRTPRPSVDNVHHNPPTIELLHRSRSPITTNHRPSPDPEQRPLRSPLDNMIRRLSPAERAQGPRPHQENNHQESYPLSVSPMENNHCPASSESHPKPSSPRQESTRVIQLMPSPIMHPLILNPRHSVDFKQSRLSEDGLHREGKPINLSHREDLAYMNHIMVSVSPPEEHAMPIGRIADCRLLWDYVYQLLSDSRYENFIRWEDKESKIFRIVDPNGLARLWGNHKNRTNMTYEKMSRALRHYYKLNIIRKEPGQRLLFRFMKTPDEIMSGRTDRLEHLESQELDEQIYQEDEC
# Summary of the method: as §1
sequence,measurement,setting,value
TCCTCG,binding signal,FEV,"1.37 fold enrichment (6-mer frequency, TF over GST control)"
same,binding signal,ETV5,"1.51 fold enrichment (6-mer frequency, TF over GST control)"
same,binding signal,HSF1,"1.54 fold enrichment (6-mer frequency, TF over GST control)"
same,binding signal,SPIC,"1.45 fold enrichment (6-mer frequency, TF over GST control)"
same,binding signal,ELF4,"1.51 fold enrichment (6-mer frequency, TF over GST control)"
same,binding signal,ELK4,"1.41 fold enrichment (6-mer frequency, TF over GST control)"
same,binding signal,ETV2,"1.66 fold enrichment (6-mer frequency, TF over GST control)"
same,binding signal,ELF3,"1.53 fold enrichment (6-mer frequency, TF over GST control)"
same,binding signal,CRX,"1.37 fold enrichment (6-mer frequency, TF over GST control)"
same,binding signal,ETV1,"1.65 fold enrichment (6-mer frequency, TF over GST control)"
same,binding signal,ERF,"1.48 fold enrichment (6-mer frequency, TF over GST control)"
same,binding signal,ETV3L,"1.57 fold enrichment (6-mer frequency, TF over GST control)"
same,binding signal,ETS2,"1.35 fold enrichment (6-mer frequency, TF over GST control)"
same,binding signal,SPDEF,"1.33 fold enrichment (6-mer frequency, TF over GST control)"
same,binding signal,ETV7,"1.49 fold enrichment (6-mer frequency, TF over GST control)"
same,binding signal,ELF5,"1.93 fold enrichment (6-mer frequency, TF over GST control)"
same,binding signal,ETV3,"1.5 fold enrichment (6-mer frequency, TF over GST control)"
same,binding signal,ETV6,"1.48 fold enrichment (6-mer frequency, TF over GST control)"
